Test results from PubChem BioAssay AID1159580 (chemical genetic matrix, 2015).
In all, about 5,500 compounds went through this assay and about 2,000 (36%) were called active. Inconclusive results (about 18%) are left out. Cut-off read from the data, not from the text of the source: active = normalized growth mostly below about 0.91 (no sharp cut-off); inconclusive = no clear call, values can overlap the other calls; inactive = mostly above about 0.92. The list shows a part of the results.

Assay: chemical genetic growth profiling, strain panel (AID 1159580);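 note: tested at 20 µM; growth read once vehicle control cultures reached saturation at 30 °C; 1 = growth at the plate median or of vehicle wells; lower values mean less growth of the strain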
Details: S. cerevisiae deletion strains, growth OD

Measured: normalized growth

Oc1c(Br)cc(Br)cc1C=Nc1ccccn1
active: locus YDL214C, strain PRR2, stronger effect = lower value 0.221 | locus YDR477W, strain SNF1, stronger effect = lower value 0.417 | locus YER123W, strain YCK3, stronger effect = lower value 0.119 | locus YER133W, strain GLC7, stronger effect = lower value 0.288 | locus YFR019W, strain FAB1, stronger effect = lower value 0.111 | locus YGR040W, strain KSS1, stronger effect = lower value 0.437 | locus YGR052W, strain FMP48, stronger effect = lower value 0.179 | locus YGR092W, strain DBF2, stronger effect = lower value 0.16 | locus YHR030C, strain SLT2, stronger effect = lower value 0.133 | locus YHR079C, strain IRE1, stronger effect = lower value 0.135 | locus YHR082C, strain KSP1, stronger effect = lower value 0.161 | locus YHR205W, strain SCH9, stronger effect = lower value 0.118 | locus YJL095W, strain BCK1, stronger effect = lower value 0.132 | locus YJL157C, strain FAR1, stronger effect = lower value 0.165 | locus YJR066W, strain TOR1 (second series), stronger effect = lower value 0.368 | locus YJR066W, strain TOR1, stronger effect = lower value 0.141 | locus YKL048C, strain ELM1, stronger effect = lower value 0.55 | locus YKL067W, strain YNK1, stronger effect = lower value 0.213 | locus YKL101W, strain HSL1, stronger effect = lower value 0.375 | locus YKL203C, strain TOR2, stronger effect = lower value 0.348 | locus YLR113W, strain HOG1, stronger effect = lower value 0.154 | locus YLR133W, strain CKI1, stronger effect = lower value 0.165 | locus YLR403W, strain SFP1, stronger effect = lower value 0.167 | locus YML070W, strain DAK1, stronger effect = lower value 0.113 | locus YMR205C, strain PFK2 (second series), stronger effect = lower value 0.211 | locus YNL006W, strain LST8, stronger effect = lower value 0.895 | locus YNL020C, strain ARK1, stronger effect = lower value 0.14 | locus YNL183C, strain NPR1, stronger effect = lower value 0.146 | locus YNL307C, strain MCK1 (second series), stronger effect = lower value 0.23 | locus YOL136C, strain PFK27, stronger effect = lower value 0.116 | locus YOR061W, strain CKA2, stronger effect = lower value 0.114 | locus YOR119C, strain RIO1, stronger effect = lower value 0.341 | locus YOR231W, strain MKK1, stronger effect = lower value 0.12 | locus YPL031C, strain PHO85, stronger effect = lower value 0.296 | locus YPL153C, strain RAD53, stronger effect = lower value 0.23 | locus YPL204W, strain HRR25, stronger effect = lower value 0.304 | locus YPL256C, strain CLN2, stronger effect = lower value 0.155
inactive: locus YBL105C, strain PKC1, stronger effect = lower value 0.969 | locus YBR135W, strain CKS1, stronger effect = lower value 0.965 | locus YBR136W, strain MEC1, stronger effect = lower value 0.967 | locus YBR160W, strain CDC28, stronger effect = lower value 0.965 | locus YDL017W, strain CDC7, stronger effect = lower value 0.958 | locus YDL028C, strain MPS1, stronger effect = lower value 0.96 | locus YDL108W, strain KIN28, stronger effect = lower value 0.978 | locus YDR052C, strain DBF4, stronger effect = lower value 0.968 | locus YDR226W, strain ADK1, stronger effect = lower value 0.989 | locus YFR003C, strain YPI1, stronger effect = lower value 0.952 | locus YFR028C, strain CDC14, stronger effect = lower value 0.984 | locus YIL147C, strain SLN1, stronger effect = lower value 0.965 | locus YJL128C, strain PBS2, stronger effect = lower value 0.937 | locus YJR016C, strain ILV3, stronger effect = lower value 0.974 | locus YMR001C, strain CDC5, stronger effect = lower value 0.962 | locus YNL161W, strain CBK1, stronger effect = lower value 0.968 | locus YNL207W, strain RIO2, stronger effect = lower value 0.965 | locus YNL222W, strain SSU72, stronger effect = lower value 0.96 | locus YOR329C, strain SCD5, stronger effect = lower value 0.963 | locus YPL209C, strain IPL1, stronger effect = lower value 0.967 | locus YPR025C, strain CCL1, stronger effect = lower value 0.968 | locus YPR106W, strain ISR1, stronger effect = lower value 0.962 | locus YPR111W, strain DBF20, stronger effect = lower value 0.953 | strain NNK1, stronger effect = lower value 0.947
